# Experimental data from the supplement of paper PMC10037445.
# ± gives the standard deviation of the averaged measurements. The full ranking holds about 2,900 compounds; the median of “NF-kB SEAP reporter activity, fold change vs agonist alone” is about 0.99, and the highest 2% start at about 2.6. The sample holds the highest values, similar compounds and a random draw of the others, so the mix is not that of the screen.
# Key:
# RAW-Dual [1] = experiment: NF-kB SEAP reporter activity, fold change vs agonist alone; cytotoxicity flag (confluency mask): not cytotoxic; higher = enhanced NF-kB activity
# In short: (§1)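 Cytotoxic wells were those whose IncuCyte confluency was below 70% of agonist controls in both mask sets. The cells were RAW-Dual macrophages at 50,000 cells/well in DMEM on 384-well plates, dosed with 50 nL of library stock by pin tool, stimulated with a PRR agonist 1 h later, and kept at 37 °C, 5% CO2 for 20 hours. IRF and NF-κB reporter activity, as fold change over agonist-alone wells, came from supernatant read by QuantiLuc luminescence and QuantiBlue absorbance, respectively.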
# RAW-Dual [2] = experiment: NF-kB SEAP reporter activity, fold change vs agonist alone; higher = enhanced NF-kB activity; details: library stock concentration (final ~1000-fold dilution): 10 mM
# In short: as §1
# RAW-Dual [3] = experiment: NF-kB SEAP reporter activity, fold change vs agonist alone; cytotoxicity flag (confluency mask): cytotoxic (confluency <70% of control); higher = enhanced NF-kB activity
# In short: as §1
# [4] = agonist: ODN 1826 (TLR9) 0.5 ug/mL
# [5] = agonist: Pam2CSK4 (TLR2/6) 0.1 ug/mL
# [6] = agonist: Pam3CSK4 (TLR2/1) 0.1 ug/mL
# [7] = cytotoxicity flag (confluency mask): not cytotoxic, agonist: Imiquimod (TLR7) […]
# [8] = cytotoxicity flag (confluency mask): not cytotoxic, agonist: MPLA (TLR4) […]
compound,measurement,setting,value
O=C(Cc1ccccc1)Nc1nnc(NC2CCN(c3nnc(NC(=O)Cc4ccccc4)s3)CC2)s1 (library stock concentration (final ~1000-fold dilution): 10 mM),NF-kB SEAP reporter activity,RAW-Dual [1]; agonist: LPS (TLR4) 0.1 ug/mL,1.41
same,NF-kB SEAP reporter activity,RAW-Dual [1]; [4],0.773
same,NF-kB SEAP reporter activity,RAW-Dual [1]; [5],0.514
same,NF-kB SEAP reporter activity,RAW-Dual [1]; [6],0.64
O=C(Cc1ccccc1)Nc1nnc(NC2CCN(c3nnc(NC(=O)Cc4ccccc4)s3)CC2)s1,NF-kB SEAP reporter activity,RAW-Dual [2]; [7],0.998
same,NF-kB SEAP reporter activity,RAW-Dual [2]; [8],1.26
COc1ccc(C2CC(=O)c3c(O)cc(O)cc3O2)cc1O (configuration not stated),NF-kB SEAP reporter activity,RAW-Dual [2]; [7],1.28
same,NF-kB SEAP reporter activity,RAW-Dual [2]; [8],1.11
COc1ccc(C2CC(=O)c3c(O)cc(O)cc3O2)cc1O (configuration not stated) (library stock concentration (final ~1000-fold dilution): 10 mM),NF-kB SEAP reporter activity,RAW-Dual [1]; agonist: LPS (TLR4) 0.1 ug/mL,1.12
same,NF-kB SEAP reporter activity,RAW-Dual [1]; [4],1.2
same,NF-kB SEAP reporter activity,RAW-Dual [1]; [5],1.26
same,NF-kB SEAP reporter activity,RAW-Dual [1]; [6],1.33
O=C(O)CCN1C(=O)/C(=C2/C(=O)Nc3ccc(Cl)cc32)SC1=S,NF-kB SEAP reporter activity,RAW-Dual [2]; [7],0.954
same,NF-kB SEAP reporter activity,RAW-Dual [2]; [8],1.18
O=C(O)CCN1C(=O)/C(=C2/C(=O)Nc3ccc(Cl)cc32)SC1=S (library stock concentration (final ~1000-fold dilution): 10 mM),NF-kB SEAP reporter activity,RAW-Dual [1]; agonist: LPS (TLR4) 0.1 ug/mL,1.86
same,NF-kB SEAP reporter activity,RAW-Dual [1]; [4],0.841
same,NF-kB SEAP reporter activity,RAW-Dual [1]; [5],1.4
same,NF-kB SEAP reporter activity,RAW-Dual [1]; [6],1.57
COc1cc2c(OC3OC(CO)C4OC(C)(C)OC4C3O)c3c(c(-c4ccc5c(c4)OCO5)c2cc1OC)C(=O)OC3 (configuration not stated) (library stock concentration (final ~1000-fold dilution): 10 mM),NF-kB SEAP reporter activity,RAW-Dual [1]; agonist: LPS (TLR4) 0.1 ug/mL,2.9
same,NF-kB SEAP reporter activity,RAW-Dual [1]; [4],0.644
same,NF-kB SEAP reporter activity,RAW-Dual [1]; [5],1.95
same,NF-kB SEAP reporter activity,RAW-Dual [1]; [6],3.92
COc1cc(-c2oc3cc(O)cc(O)c3c(=O)c2OC2OC(CO)C(O)C(O)C2OC2OC(C)C(O)C(O)C2O)ccc1O (configuration not stated) (library stock concentration (final ~1000-fold dilution): 10 mM),NF-kB SEAP reporter activity,RAW-Dual [1]; agonist: LPS (TLR4) 0.1 ug/mL,1.2
same,NF-kB SEAP reporter activity,RAW-Dual [1]; [4],0.987
same,NF-kB SEAP reporter activity,RAW-Dual [1]; [5],1.01
same,NF-kB SEAP reporter activity,RAW-Dual [1]; [6],0.949
COc1cc(/C=C/CO)cc(OC)c1OC1OC(CO)C(O)C(O)C1O (configuration not stated) (library stock concentration (final ~1000-fold dilution): 10 mM),NF-kB SEAP reporter activity,RAW-Dual [1]; agonist: LPS (TLR4) 0.1 ug/mL,1.08
same,NF-kB SEAP reporter activity,RAW-Dual [1]; [4],1.01
same,NF-kB SEAP reporter activity,RAW-Dual [1]; [5],1.11
same,NF-kB SEAP reporter activity,RAW-Dual [1]; [6],1.15
COc1cc2c(OC3OC(CO)C4OC(C)(C)OC4C3O)c3c(c(-c4ccc5c(c4)OCO5)c2cc1OC)C(=O)OC3 (configuration not stated),NF-kB SEAP reporter activity,RAW-Dual [2]; [7],0.364
same,NF-kB SEAP reporter activity,RAW-Dual [2]; [8],2.28
COc1cc(-c2oc3cc(O)cc(O)c3c(=O)c2OC2OC(CO)C(O)C(O)C2OC2OC(C)C(O)C(O)C2O)ccc1O (configuration not stated),NF-kB SEAP reporter activity,RAW-Dual [2]; [7],0.928
same,NF-kB SEAP reporter activity,RAW-Dual [2]; [8],1.05
COc1cc(/C=C/CO)cc(OC)c1OC1OC(CO)C(O)C(O)C1O (configuration not stated),NF-kB SEAP reporter activity,RAW-Dual [2]; [7],1.03
same,NF-kB SEAP reporter activity,RAW-Dual [2]; [8],1.08
CC(NC(CCc1ccccc1)C(=O)O)C(=O)N1CCCC1C(=O)O.O.O (configuration not stated) (library stock concentration (final ~1000-fold dilution): 10 mM),NF-kB SEAP reporter activity,RAW-Dual [1]; agonist: LPS (TLR4) 0.1 ug/mL,0.977
same,NF-kB SEAP reporter activity,RAW-Dual [1]; [4],1.07
same,NF-kB SEAP reporter activity,RAW-Dual [1]; [5],1.14
same,NF-kB SEAP reporter activity,RAW-Dual [1]; [6],1.09
CC(NC(CCc1ccccc1)C(=O)O)C(=O)N1CCCC1C(=O)O.O.O (configuration not stated),NF-kB SEAP reporter activity,RAW-Dual [2]; [7],0.942
same,NF-kB SEAP reporter activity,RAW-Dual [2]; [8],1.12
COc1cc(C(N)=O)nc(-c2cccc(C#C[C@]3(O)CCN(C)C3=O)c2)c1,NF-kB SEAP reporter activity,RAW-Dual [2]; [7],0.839
same,NF-kB SEAP reporter activity,RAW-Dual [2]; [8],0.915
COc1cc(C(N)=O)nc(-c2cccc(C#C[C@]3(O)CCN(C)C3=O)c2)c1 (library stock concentration (final ~1000-fold dilution): 10 mM),NF-kB SEAP reporter activity,RAW-Dual [1]; agonist: LPS (TLR4) 0.1 ug/mL,1.39
same,NF-kB SEAP reporter activity,RAW-Dual [1]; [4],0.529
same,NF-kB SEAP reporter activity,RAW-Dual [1]; [5],0.699
same,NF-kB SEAP reporter activity,RAW-Dual [1]; [6],0.966
Cc1noc(C)c1-c1ccc(-c2cc(C(N)=O)c(NC(N)=O)s2)c(OC2CCNC2)c1 (configuration not stated),NF-kB SEAP reporter activity,RAW-Dual [2]; [7],0.654 ± 0.054
same,NF-kB SEAP reporter activity,RAW-Dual [2]; [8],0.683 ± 0.15
Cc1noc(C)c1-c1ccc(-c2cc(C(N)=O)c(NC(N)=O)s2)c(OC2CCNC2)c1 (configuration not stated) (library stock concentration (final ~1000-fold dilution): 10 mM),NF-kB SEAP reporter activity,RAW-Dual [1]; agonist: LPS (TLR4) 0.1 ug/mL,0.567 ± 0.07
same,NF-kB SEAP reporter activity,RAW-Dual [1]; [4],0.449 ± 0.019
same,NF-kB SEAP reporter activity,RAW-Dual [1]; [5],0.275 ± 0.0078
same,NF-kB SEAP reporter activity,RAW-Dual [1]; [6],0.392 ± 0.058
CCN(C(=O)c1c(O)n(C)c2cccc(Cl)c2c1=O)c1ccccc1,NF-kB SEAP reporter activity,RAW-Dual [2]; [7],0.913
same,NF-kB SEAP reporter activity,RAW-Dual [2]; [8],0.993
CCN(C(=O)c1c(O)n(C)c2cccc(Cl)c2c1=O)c1ccccc1 (library stock concentration (final ~1000-fold dilution): 10 mM),NF-kB SEAP reporter activity,RAW-Dual [1]; agonist: LPS (TLR4) 0.1 ug/mL,1.08
same,NF-kB SEAP reporter activity,RAW-Dual [1]; [4],1.06
same,NF-kB SEAP reporter activity,RAW-Dual [1]; [5],1.01
same,NF-kB SEAP reporter activity,RAW-Dual [1]; [6],1
C=C(Cc1ccccc1Cl)C(=O)OCC (library stock concentration (final ~1000-fold dilution): 10 mM),NF-kB SEAP reporter activity,RAW-Dual [3]; agonist: LPS (TLR4) 0.1 ug/mL,0.636
same,NF-kB SEAP reporter activity,RAW-Dual [3]; [4],0.588
same,NF-kB SEAP reporter activity,RAW-Dual [3]; [5],0.682
same,NF-kB SEAP reporter activity,RAW-Dual [3]; [6],0.806
C=C(Cc1ccccc1Cl)C(=O)OCC,NF-kB SEAP reporter activity,"RAW-Dual [2]; cytotoxicity flag (confluency mask): cytotoxic (confluency <70% of control), agonist: Imiquimod (TLR7) […]",0.73
same,NF-kB SEAP reporter activity,"RAW-Dual [2]; cytotoxicity flag (confluency mask): cytotoxic (confluency <70% of control), agonist: MPLA (TLR4) […]",0.891
COCCNCc1ccc(-c2cc3nccc(Oc4ccc(NC(=O)C5(C(=O)Nc6ccc(F)cc6)CC5)cc4F)c3s2)nc1 (library stock concentration (final ~1000-fold dilution): 10 mM),NF-kB SEAP reporter activity,RAW-Dual [1]; agonist: LPS (TLR4) 0.1 ug/mL,0.36
same,NF-kB SEAP reporter activity,RAW-Dual [1]; [4],0.205
same,NF-kB SEAP reporter activity,RAW-Dual [1]; [5],0.0909
same,NF-kB SEAP reporter activity,RAW-Dual [1]; [6],0.149
COCCNCc1ccc(-c2cc3nccc(Oc4ccc(NC(=O)C5(C(=O)Nc6ccc(F)cc6)CC5)cc4F)c3s2)nc1,NF-kB SEAP reporter activity,RAW-Dual [2]; [7],0.327
same,NF-kB SEAP reporter activity,RAW-Dual [2]; [8],0.388
